Source: PubChem (several laboratories)
Hits are enriched below; roughly 5.4% of the tested compounds scored in any of these assays.
MPTP inh – permeability transition pore inhibition; isolated mouse mitochondria, Ca2+ swelling absorbance, 30 min; inhibition, % at 10 µM; hit rate 1.4% among 360,000;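 active = inhibition of 50% or more, scaled per plate between neutral and stimulator controls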
Mdm2 MdmX PPI – inhibitors of human Mdm2/MdmX interaction; O15151+Q00987; SaOS-2 split-luciferase Mdm2/MdmX complementation, luminescence; inhibition, % at 8 µM; hit rate 3% among 330,000; AID 485346;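 active = inhibition of at least 50% at 8 µM in the primary screen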
Target sequence (O15151 whole entry, looked up): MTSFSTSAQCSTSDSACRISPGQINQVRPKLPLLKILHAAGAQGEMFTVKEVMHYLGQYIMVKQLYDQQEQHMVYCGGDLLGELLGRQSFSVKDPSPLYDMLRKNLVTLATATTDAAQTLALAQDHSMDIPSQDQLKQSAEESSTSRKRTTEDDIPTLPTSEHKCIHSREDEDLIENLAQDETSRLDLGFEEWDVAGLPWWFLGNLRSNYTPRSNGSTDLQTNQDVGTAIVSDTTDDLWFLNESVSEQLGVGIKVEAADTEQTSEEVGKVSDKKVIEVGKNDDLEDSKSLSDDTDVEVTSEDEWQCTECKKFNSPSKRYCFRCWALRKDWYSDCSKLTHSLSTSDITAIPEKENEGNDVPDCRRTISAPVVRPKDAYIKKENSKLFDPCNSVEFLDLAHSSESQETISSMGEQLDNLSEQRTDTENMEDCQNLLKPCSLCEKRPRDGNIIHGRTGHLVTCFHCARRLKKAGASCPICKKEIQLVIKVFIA
Target sequence (Q00987 whole entry, looked up): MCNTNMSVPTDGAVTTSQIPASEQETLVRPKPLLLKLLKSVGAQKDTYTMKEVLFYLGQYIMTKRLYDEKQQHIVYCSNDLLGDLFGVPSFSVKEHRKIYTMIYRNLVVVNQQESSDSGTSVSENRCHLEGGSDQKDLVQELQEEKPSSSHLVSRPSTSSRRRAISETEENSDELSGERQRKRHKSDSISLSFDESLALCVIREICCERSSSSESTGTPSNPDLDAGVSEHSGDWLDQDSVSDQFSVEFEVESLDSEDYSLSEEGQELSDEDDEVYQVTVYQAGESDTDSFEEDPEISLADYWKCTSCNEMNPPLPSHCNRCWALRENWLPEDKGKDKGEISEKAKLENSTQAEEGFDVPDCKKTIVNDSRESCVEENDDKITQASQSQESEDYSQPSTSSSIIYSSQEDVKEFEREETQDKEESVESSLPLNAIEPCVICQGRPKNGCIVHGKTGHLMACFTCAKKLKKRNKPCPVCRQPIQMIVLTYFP
SKKanGAS inh – blocks kanamycin growth of S. pyogenes SKKanGAS strain; BacTiter-Glo, 6 h; AID 1662; inhibition, % at 7.5 µM; hit rate 1.3% among 300,000;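 active = mean replicate score, as percent of positive control median, at least 50; inconclusive = mean below 50 but one replicate at or above 50; inactive = mean and every replicate below 50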;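 also: strain carries kanamycin resistance gene driven by streptokinase promoter and grows in 40 µg/ml kanamycin; loss of luminescence reflects streptokinase promoter inhibition or plain growth inhibition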
CSC inhib – blocks cancer stem cells; cancer stem cell-like cells viability, luminescence; inhibition, % at 7.5 µM; hit rate 1.1% among 300,000; in the data active = inhibition above about 75%; inconclusive = no clear call, values can overlap the other calls; tested in HMLE shEcad cells
Calb FLC – affects C. albicans growth with fluconazole | C. albicans CaCi-2 (fluconazole-resistant clinical isolate) + fluconazole, Alamar Blue growth, 48 h | growth inhibition, % (no concentration beside the values) | hit rate 0.57% among 300,000 | AID 1979;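 active = growth inhibition above about 58% in most replicates, limit read from the data, passing the limit was not always enough; inconclusive = exactly half the replicates above a set limit; inactive = most replicates below a set limit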;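 also: all wells also contain fluconazole at 8 µg/ml as a sub-toxic cotreatment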
Beta apoptosis – beta cell apoptosis inhibition; hit rate 0.8% among 300,000; AID 435005; INS-1E cytokine-induced death, ATP luminescence, 48 h; percent of positive-control rescue, neutral wells zero; protection from apoptosis, % (test concentration not listed);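 active = Every replicate reaches about 75%, or at least half do and their mean reaches it too, limit read from the data; inconclusive = At least half of replicates reach the limit but their mean does not; inactive = Under half of replicates reach the limit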;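 also: higher means more ATP so stronger rescue from cytokine killing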
Mdm2 MdmX conf – confirmation of human Mdm2/MdmX interaction inhibitors; shares compounds with Mdm2 MdmX PPI; Mdm2-MdmX binding, luminescent assay; inhibition, % at 8 µM; hit rate 55% among 10,000; AID 489028; in the data active = inhibition above about 40%
Full FLuc ctr – full-length luciferase inhibition in Mdm2/MdmX counter-screen; shares compounds with Mdm2 MdmX PPI; SaOS-2 full-length luciferase counterscreen, luminescence; inhibition, % at 8 µM; hit rate 77% among 6,200; AID 504607;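 active = mean inhibition at 8 µM reaching about 37%, which flags the compound as non-specific, limit read from the data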;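 also: p53-null SaOS-2 cells with luciferase driven by a doxycycline-inducible promoter; compound on cells about two nights before reading with doxycycline added after day one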
Of the large screens only hits and unclear results are named; the others gave an inactive call (follow-up assays come after a bar, where shown).

C=C1C(=O)[C@@]23[C@H](O)C[C@@H]4C(C)(C)CC[C@H](O)[C@]4(C)[C@@H]2C[C@H](O)[C@@H]1[C@H]3O	Mdm2 MdmX PPI 83 | Mdm2 MdmX conf inactive
O=C1OC(Nc2ccc3c(c2)OCO3)c2ccccc21 (stereo unspecified)	Mdm2 MdmX PPI 70 | Mdm2 MdmX conf 41 | Full FLuc ctr 55
COC(=O)c1ccc(N)c(N=CC2=C(O)CC(C)(C)CC2=O)c1	none
CCc1ccc(S(=O)(=O)/N=C2\C=C(Nc3ccc(C(=O)O)cc3)C(=O)c3ccccc32)cc1	Mdm2 MdmX PPI 79.9, SKKanGAS inh 96.4, Beta apoptosis 103.0 (no result: CSC inhib) | Mdm2 MdmX conf 52.5 | Full FLuc ctr inactive
Cc1cc(C)c(S(=O)(=O)Oc2ccccc2[N+](=O)[O-])c(C)c1	none (no result: Mdm2 MdmX PPI, SKKanGAS inh, CSC inhib, Calb FLC, Beta apoptosis)
COC(=O)C1=C(C)N(Cc2ccccc2)C(=NCC2CC2)N[C@H]1c1ccccc1	none (no result: SKKanGAS inh, Calb FLC)
Cc1cccc(/C=C(\c2nc3ccccc3[nH]2)S(=O)(=O)c2ccccc2)c1	none (no result: Mdm2 MdmX PPI, CSC inhib, Beta apoptosis)
CC(=O)NC(c1ccco1)c1cc(Cl)c2cccnc2c1O (stereo unspecified)	none (no result: Mdm2 MdmX PPI, SKKanGAS inh, CSC inhib, Calb FLC, Beta apoptosis)
CCCCCCSc1ccc([C@H]2N[C@@](CC(C)C)(C(=O)OC)[C@H]3C(=O)N(C)C(=O)[C@@H]23)cc1OC	Mdm2 MdmX PPI 56.0 | Mdm2 MdmX conf inactive
CCOC(=O)C1(C)CCCN1C(=O)c1cccc(F)c1 (stereo unspecified)	none (no result: Mdm2 MdmX PPI, SKKanGAS inh, CSC inhib, Calb FLC, Beta apoptosis)
O=C(OCn1ncc(Br)c(Br)c1=O)c1ccc(F)cc1	Mdm2 MdmX PPI 99, Beta apoptosis 100 | Mdm2 MdmX conf 100 | Full FLuc ctr inactive
Cc1ccc(-c2nc3cccnc3o2)cc1NC(=O)COc1ccc(Cl)cc1C	Mdm2 MdmX PPI 84.5 | Mdm2 MdmX conf inactive
CN1CCN(c2ccc(S(=O)(=O)N3CCCCC3)cc2NC(=O)CSC(C)(C)C)CC1	none (no result: Mdm2 MdmX PPI, SKKanGAS inh, CSC inhib, Calb FLC, Beta apoptosis)
COc1ccc(Nc2nc(N3CCOCC3)nc(N3CCOCC3)n2)cc1Cl	Mdm2 MdmX PPI 61.1 (no result: Beta apoptosis) | Mdm2 MdmX conf inactive
O=C(Cn1c(COc2ccc(Cl)cc2)nc2ccccc21)NCC(F)(F)F	none (no result: CSC inhib, Beta apoptosis)
CCN(CC)S(=O)(=O)c1ccc(OC(C)C)c(NC(=O)c2c3c(nc4ccccc24)CCN(Cc2ccccc2)C3)c1	Mdm2 MdmX PPI 54.9 (no result: CSC inhib) | Mdm2 MdmX conf 53.8 | Full FLuc ctr 79.9
Cc1cc(NC(=O)C(C)SCC(=O)OCc2ccc([N+](=O)[O-])cc2)no1 (stereo unspecified)	none
COc1ccc(Cl)cc1N(CC(=O)NC1CC2CCC1C2)S(=O)(=O)c1ccccc1 (stereo unspecified)	none (no result: Beta apoptosis)
COc1cc(C(=O)Nc2ccc(-c3nc4cc(C)ccc4o3)c(O)c2)cc(OC)c1OC	Mdm2 MdmX PPI 74, SKKanGAS inh 103 | Mdm2 MdmX conf 52 | Full FLuc ctr 41
Cc1ccc(NC(=O)CSc2nc3ccc(Nc4nc(N5CCOCC5)nc(N5CCOCC5)n4)cc3s2)cc1	Mdm2 MdmX PPI 94.9 (no result: SKKanGAS inh) | Mdm2 MdmX conf 41.2 | Full FLuc ctr inactive
CCCC12C(=O)C(C)(C(c3ccccc3)=C1c1ccccc1)C1C(=O)N(c3ccc(C)cc3)C(=O)C12 (stereo unspecified)	Mdm2 MdmX PPI 80, Beta apoptosis 105 | Mdm2 MdmX conf 80 | Full FLuc ctr 69
C/C(=N\NC(=O)c1nnn(-c2nonc2N)c1CN(C)c1ccccc1)c1ccccc1O	Mdm2 MdmX PPI 69.4, SKKanGAS inh 50.4, CSC inhib 97.7, Beta apoptosis 90.4 | Mdm2 MdmX conf 76.5 | Full FLuc ctr inactive
CCNC(=O)c1c(O)c2ccccc2[nH]c1=O	Mdm2 MdmX PPI 76 | Mdm2 MdmX conf 53 | Full FLuc ctr 76
O=C(NNC(=O)c1cnccc1C(F)(F)F)c1cccc(Cl)c1	none
Cc1cccc(C2=NNC(=O)C(c3ccc(Cl)cc3)C2)c1 (stereo unspecified)	none
Oc1[nH]c2ccc(Br)cc2c1N=NC(=S)N1CCOCC1	Mdm2 MdmX PPI 96, SKKanGAS inh 89, CSC inhib inconclusive, Calb FLC 96, Beta apoptosis 108 | Mdm2 MdmX conf 98 | Full FLuc ctr 54
N#Cc1c(SCC(=O)Nc2ccc(C(F)(F)F)cc2)sc2c(O)cc(=O)[nH]c12	none
CCn1c(CC(=O)Nc2ccccc2)nnc1SCC(=O)NC1=NCCS1	none
Cc1ccc(-n2cc(CNCCc3cscn3)c(-c3ccc(F)cc3)n2)cc1	none (no result: Beta apoptosis)
Cc1cc(C(C)(C)C)cc(C)c1C[n+]1ccc2ccccc2c1	Mdm2 MdmX PPI 51, Beta apoptosis 111 | Mdm2 MdmX conf inactive
COc1ccc(N(Cc2ccccc2)S(=O)(=O)c2cccc(C(=O)Nc3ccccn3)c2)cc1	Mdm2 MdmX PPI 57 (no result: SKKanGAS inh, CSC inhib, Calb FLC) | Mdm2 MdmX conf inactive
O=C(CCN1C(=O)/C(=C\c2cccc(Br)c2)SC1=S)N1CCOCC1	Mdm2 MdmX PPI 61 | Mdm2 MdmX conf 47 | Full FLuc ctr inactive
O=C(Nc1nccs1)c1cn(-c2ccccc2)nc1-c1ccncc1	none
O=C(NCCc1ccc(Cl)cc1)C1CCC(CNc2nc(=S)[nH]c3ccccc23)CC1 (stereo unspecified)	Mdm2 MdmX PPI 67 | Mdm2 MdmX conf inactive | Full FLuc ctr 61
O=C(Nc1nc(-c2ccncc2)cs1)c1ccco1	none
CCCN1CCC(NC(=O)C2CCN(C(C)=O)CC2)CC1	none
C=CCSc1nnc(NC(=O)c2nc(SCC)ncc2Cl)s1	none
O=C1C(Cl)=C(NC(=O)c2ccccc2)C(=O)C(Cl)=C1NC(=O)c1ccccc1	Mdm2 MdmX PPI 87.1 (no result: CSC inhib, Beta apoptosis) | Mdm2 MdmX conf 41.5 | Full FLuc ctr inactive
NS(=O)(=O)c1ccc(NC(=O)c2ccc(S(=O)(=O)N3CCc4ccccc43)cc2)cc1	none
CC(=O)c1sc(C(C)(C)C)cc1NC(=O)/C=C/C(=O)O	none
Cc1nc2ccccc2n1/N=C/c1ccc([N+](=O)[O-])o1	CSC inhib inconclusive
CCCOc1cccc(C2C(C(=O)c3ccco3)=C(O)C(=O)N2CCN(CC)CC)c1 (stereo unspecified)	none
Cc1ccc(NC(=S)NCc2ccc(Cl)cc2)c(C)c1	none
O=C(O)c1ccc(NC2=C(n3nnc4ccccc43)C(=O)c3ccccc3C2=O)cc1	none
O=C(/C=C/c1ccccc1)NC(=S)Nc1ccc2c3c(cccc13)CC2	Mdm2 MdmX PPI 59.4 | Mdm2 MdmX conf inactive
CCN(CC)C(=O)C1CCCc2c1[nH]c1ccc(Cl)cc21 (stereo unspecified)	Mdm2 MdmX PPI 84.2 | Mdm2 MdmX conf 71.5 | Full FLuc ctr inactive
C=CCC[C@@H](Cc1ccc(F)cc1)C(=O)OC[C@@H](NC(=O)[C@@H](CC=C)CC(=O)N(CCO)Cc1ccccc1)c1ccccc1	Mdm2 MdmX PPI 88 (no result: SKKanGAS inh, CSC inhib, Calb FLC) | Mdm2 MdmX conf inactive
COc1cccc(CNC(=O)[C@@H]2CCCN2C(=O)[C@H]2CCCCN2C(=O)c2cccc(OC)c2)c1	none (no result: Mdm2 MdmX PPI, SKKanGAS inh, CSC inhib, Calb FLC, Beta apoptosis)
COc1cc(/C=C2\SC(=S)N(CCC(=O)N3CCCCC3)C2=O)cc(OC)c1OC	Mdm2 MdmX PPI 68 (no result: CSC inhib) | Mdm2 MdmX conf 43 | Full FLuc ctr 63
CCOc1ccc(-c2nnn(CC(=O)NCc3ccc(C)cc3)n2)cc1	none
